A selection: hits, their analogues and other compounds. The true share with any hit is near 5.7%.
DAX1 inh-1: DAX1 (NR0B1) inhibitors on StAR promoter, primary screen, cell-based, luminescence, SF-1 (NR5A1), full-length DAX-1; HEK293T StAR-luciferase reporter, SF-1/DAX-1 repression relief; 1.1% of 370,000 active; inhibition, % at 6.8 µM;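 active = inhibition above the mean over all tested compounds plus 3 SD, cut at about 3.6% in these data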;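 also: 0% = DAX-1 cells with DMSO and 100% = cells lacking DAX-1 with DMSO; higher inhibition means more luminescence from relief of DAX-1 repression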
hgDAF12 agonist: H. glycines DAF-12 receptor agonists, primary screen, cell-based, luminescence, HEK293, GAL4 fusion, UAS-luciferase; Nuclear hormone receptor DAF-12 (Heterodera glycines), GAL4 fusion; HEK293 GAL4-hgDAF12 UAS-luciferase reporter, agonist luminescence; normalized to butyrate control; activation, % at 6.8 µM; 1.8% of 370,000 active;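 active = activation above a cutoff set at the mean of all screened compounds plus 3 SD, cut at about 10% in these data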;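 also: 0% = DMSO wells and 100% = sodium butyrate wells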
ssDAF12 agonist: S. stercoralis DAF-12 nuclear receptor activators, primary screen, cell-based, luminescence, HEK293, GRIP1 co-expression, lit1-tk-luc | Nuclear hormone receptor DAF-12 (Strongyloides stercoralis) | HEK293 ssDAF-12/GRIP1 lit1-tk-luc reporter; % of 3 µM dafachronic acid response | activation, % at 6.8 µM | 1% of 370,000 active;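 active = activation above the mean over all tested compounds plus 3 SD, cut at about 0.9% in these data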;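 also: 0% = DMSO-only wells and 100% = 3 µM delta7-dafachronic acid wells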
DAX1 inh-2: DAX1 (NR0B1) inhibitors, primary screen, cell-based, HEK293, Gal4-DAX1, luciferase luminescence. HEK293 Gal4-DAX1 luciferase reporter. 0.99% of 340,000 active. inhibition, % at 6.75 µM. AID 504766, 2011. Nuclear receptor subfamily 0 group B member 1 (Homo sapiens), P51843;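 active = inhibition above the mean over all tested compounds plus 3 SD, cut at about 4.2% in these data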;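 also: 0% = DAX1-transfected cells with DMSO and 100% = empty-vector control cells with DMSO; inhibition shows as a rise in luminescence from relieved DAX1 repression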
hcDAF12 agonist: H. contortus DAF-12 nuclear receptor activators, primary screen, cell-based, luminescence, HEK293, lit1-tk-luc reporter | 1.4% of 370,000 active | activation, % at 6.8 µM | HEK293 hcDAF-12 lit1-tk-luc reporter; 0% DMSO, 100% Δ7-dafachronic acid;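 active = activation above the mean of all tested compounds plus 3 SD, cut at about 5.5% in these data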;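 also: 100% = response to 3 µM Δ7-dafachronic acid high control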
AHR activator: AHR activators, primary screen, cell-based, luminescence, luciferase reporter, human; AHR-responsive luciferase reporter cells; activation, % at 5 µM; Aryl hydrocarbon receptor (Homo sapiens), P35869; 2.5% of 320,000 active; in the data active = activation above about 47%;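 also: 0% = vehicle wells and 100% = reference agonist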
Target sequence (P35869 whole entry, looked up): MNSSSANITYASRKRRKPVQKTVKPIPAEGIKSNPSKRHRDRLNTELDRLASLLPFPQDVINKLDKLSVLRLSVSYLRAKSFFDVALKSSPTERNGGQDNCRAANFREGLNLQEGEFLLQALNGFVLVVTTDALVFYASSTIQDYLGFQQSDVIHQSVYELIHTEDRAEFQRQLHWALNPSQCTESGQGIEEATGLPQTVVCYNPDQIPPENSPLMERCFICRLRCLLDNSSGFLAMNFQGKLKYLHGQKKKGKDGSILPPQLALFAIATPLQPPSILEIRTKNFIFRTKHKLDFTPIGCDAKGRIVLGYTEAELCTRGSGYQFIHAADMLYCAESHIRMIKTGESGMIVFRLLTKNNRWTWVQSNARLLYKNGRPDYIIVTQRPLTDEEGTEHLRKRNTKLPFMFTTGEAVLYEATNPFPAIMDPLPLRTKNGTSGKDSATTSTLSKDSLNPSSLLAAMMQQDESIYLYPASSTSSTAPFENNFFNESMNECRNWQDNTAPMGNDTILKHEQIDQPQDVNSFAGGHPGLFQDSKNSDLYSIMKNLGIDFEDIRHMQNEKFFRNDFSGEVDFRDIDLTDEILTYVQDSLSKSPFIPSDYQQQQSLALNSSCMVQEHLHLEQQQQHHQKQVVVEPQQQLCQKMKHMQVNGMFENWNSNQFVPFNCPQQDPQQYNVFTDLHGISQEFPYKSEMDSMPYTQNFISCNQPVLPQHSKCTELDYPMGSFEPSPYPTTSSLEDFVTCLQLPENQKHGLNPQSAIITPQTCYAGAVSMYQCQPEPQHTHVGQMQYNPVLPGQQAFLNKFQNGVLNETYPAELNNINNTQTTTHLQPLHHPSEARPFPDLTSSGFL
An asterisk follows results filed as active; nt = no result shown.

SMILES	DAX1 inh-1	hgDAF12 agonist	ssDAF12 agonist	DAX1 inh-2	hcDAF12 agonist	AHR activator
COc1ccc(-c2csc(NC3=NCCCCC3)n2)cc1	0	0	-1	0	-2	58*
CCOC(=O)C1CSCCS(=O)(=O)N1Cc1ccccc1F (stereo unspecified)	0	-2	-1	nt	0	nt
COc1ccc(N(CC(=O)Nc2ccc3c(c2)OCCO3)S(=O)(=O)c2c(C)nn(C)c2C)cc1	1	-1	-1	-2	4	2
Cc1cccc(CN2CCN(C(=S)Nc3ccccc3)CC2)c1	1	0	-2	11*	1	-1
COc1cc(C2C(C#N)=C(C)NC3=C2C(=O)c2ccccc23)cc(OC)c1OC (stereo unspecified)	1	-3	0	0	4	113*
O=C(CCc1ccc(S(=O)(=O)N2CCOCC2)cc1)OCC(=O)c1ccccc1	0	-1	-1	3	2	0
CCc1ccc(N(CC(=O)N2CCOCC2)S(C)(=O)=O)cc1	0	-3	-1	6.7*	0	0
Cc1cc(C)[n+]2[nH]c(N)c(N=Nc3ccccc3)c2n1	0	2	0	1	-2	70*
Cc1ccc(NC(=O)c2ccc([N+](=O)[O-])cc2Cl)nc1	2	11*	-1	-1	0	3
CSCCC(NS(=O)(=O)c1ccc2c(c1)oc(=O)n2C)C(=O)NC1CCN(Cc2ccccc2)CC1 (stereo unspecified)	1	10	0	-1	6.4*	-1
CCN(CC)CCn1c2c(c(SCC(=O)Nc3nc4ccccc4s3)nc1=O)CCC2	4	8	0	-1	5.8*	14
CC1CCN(c2ccc(-c3cccc(NC(=O)C(F)(F)F)c3)nn2)CC1	0	-6	-1	-6	0	-9
Cc1c(F)cccc1NS(=O)(=O)c1ccc2c(c1)c(C)cc(=O)n2C	0	-4	-1	-1	0	1
Cc1ccc(-n2ccnc(SCC(=O)NC3CCCCC3)c2=O)cc1F	0	-4	-2	0	-1	3
O=C(OCC(F)(F)F)c1cccc(COc2ccc3ccccc3c2)c1	5.6*	15*	0	-5	6.1*	-17
CC(=O)N1CCC(O)(c2ccc3c(c2)OCO3)CC1	0	-1	-1	1	-2	0
Cc1ccc(N/N=C/c2ccncc2)cc1	1	4	-1	0	1	51*
CCOC(=O)C1CCCN(C(=O)/C(=C/c2ccco2)NC(=O)c2ccccc2)C1 (stereo unspecified)	0	-1	-1	1	1	5
CCN(C[C@H]1N[C@@](Cc2ccccc2)(C(=O)OC)[C@H]2C(=O)N(Cc3ccccc3)C(=O)[C@@H]12)C(=O)C1CCCCC1	4.2*	3	0	1	0	3
COc1ccc(CNC(=O)Cc2csc(Nc3nc(=S)[nH]c4ccccc34)n2)cc1	1	-3	1.0*	1	5	38
CC(=O)N1CCOc2ccc(S(=O)(=O)NCc3ccc(F)cc3)cc21	-2	-1	-1	1	0	1
COc1ccc(C2c3c(oc4ccccc4c3=O)C(=O)N2c2ccc(C)cn2)cc1OC (stereo unspecified)	1	-1	-1	5.0*	-1	3
Cc1ccccc1-n1ncc(C(C)NC(=O)c2ccccc2)c1C (stereo unspecified)	-1	1	-2	2	0	4
CC(=O)c1cccc(NC(=O)c2ccc(NS(C)(=O)=O)cc2)c1	0	-2	-1	0	-2	8
N#Cc1c(-c2ccc(F)cc2)cc(-c2cccnc2)nc1N	0	-2	-2	-1	4	55*
CC1CCCCC1NC(=O)COC(=O)c1ccc2c(=O)n3c(nc2c1)CCC3 (stereo unspecified)	1	1	-1	0	0	1
CC1CCc2nn(CC(=O)NCCN3CCCCC3C)cc2C1 (stereo unspecified)	1	5	-1	5.8*	-1	0
